Rows were chosen to be rich in hits. Some 17% of all compounds tested hit in one or more screens of this group.
TGFb SMAD3 inh – inhibitors of TGF-b signaling | HepG2 CAGA-GFP TGF-b/SMAD3 reporter, GFP fluorescence, 18 h; TGF-beta stimulated, 500 pg/mL final | Potency, µM (series often up to 46.1 µM), actives largely listed as inhibitors | hit rate 1.2% among 410,000; further: nearly all actives have a fitted effect of over 65% in size
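Inhibition of TGF-beta-driven CAGA-GFP reporter expression in HEPG2 cells is measured by cellular GFP fluorescence after 18 h stimulation with 500 pg/mL recombinant TGF-beta in 1% FBS medium at 37 degrees C.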
HepG2 tox – HepG2 cytotoxicity, counter-screen for TGF-b inhibitors; hit rate 0.76% among 410,000; AID 588856; HepG2 CAGA-GFP viability, ATP luminescence, 18 h; Potency, µM (titrated, usually from 46.1 µM), hits mostly cytotoxic
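HepG2 CAGA-GFP cells (1000/well, DMEM with 1% FBS) received compound, then TGF-beta at 500 pg/mL final, and were incubated 18 hours at 37 degrees C. Viability was read by CellTiter-Glo luminescence. Media-only wells were set as complete cell-killing and DMSO as no toxicity.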
ATXN2 expr inh – inhibitors of ATXN2 expression | hit rate 0.72% among 360,000 | Potency, µM (titrated, usually from 57 µM), hits mostly inhibitors | HEK-293 ATXN2-luciferase reporter, luminescence, 24 h; further: nearly all actives have a fitted effect of over 55% in size
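qHTS (up to 57 uM final) was run with 24 h compound exposure of reporter cells at 37 °C. Each well was multiplexed: SteadyGlo luminescence measured ATXN2-luciferase expression after a fluorogenic Gly-Phe-AFC viability readout (25 uM final).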
TDP1 cell noCPT – qHTS for Inhibitors of human tyrosyl-DNA phosphodiesterase 1 (TDP1): qHTS in cells in absence of CPT | DT40 Tdp1-/- hTDP1 cells, no CPT, ATP luminescence, 48 h | Potency, µM (highest dose often 46.2 µM), actives largely listed as inhibitors | hit rate 15% among 420,000 | AID 686978, 2013; further: nearly all actives have a fitted effect of over 55% in size
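Camptothecin absent (DMSO only). Human TDP1-complemented DT40 knockout cells, 400 cells/well, 37 °C for minimum 48 hr; ATP measured via CellTiter-Glo, 30 min dark incubation, luminescence.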
S2 tox – cell viability loss in ATXN counter-screen | S2 cells (HEK-293 line with an ATXN2-luciferase reporter) viability, CellTiter-Fluor protease fluorescence, 24 h | Potency, µM (highest dose often 56.7 µM), most hits filed as cytotoxic | hit rate 0.49% among 400,000; further: nearly all actives have a fitted effect of over 40% in size
DT40 TDP1 CPT – DT40-hTDP1 cell growth loss with CPT; chicken DT40 Tdp1-/-;hTDP1 cells + 20 nM CPT, ATP luminescence, 48 h; Potency, µM (titrated, usually from 46.2 µM), actives largely listed as inhibitors; hit rate 12% among 420,000; AID 686979; further: nearly all actives have a fitted effect of over 55% in size
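Chicken DT40 Tdp1-/- cells stably complemented with human TDP1 were seeded at 400 cells/well in medium containing 20 nM camptothecin, exposed to pin-transferred compounds, and grown at 37 °C for at least 48 hr. Viability was read as ATP luminescence.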
Numbers stand for hits; n = inactive; u = inconclusive; x = no result given; ! = a repeat was not active; [ ] = another dose, or the depositor's remark. The call rests on the fitted dose curve; in most records, active means well fitted curve in the direction sought with a large enough effect; inconclusive means small, poorly fitted or top-dose-only effect, or another doubt; inactive means no such curve, though single readings can be large; an effect the other way counts as inactive or inconclusive.

SMILES | TGFb SMAD3 inh | HepG2 tox | ATXN2 expr inh | TDP1 cell noCPT | S2 tox | DT40 TDP1 CPT
CCCCNS(=O)(=O)c1ccc(NC(=O)C(Sc2ccccc2)c2ccccc2)cc1 (stereo not given) | n | n | n | u | n | u
O=C(NCC(c1cccs1)N1CCOCC1)c1cc(S(=O)(=O)N2CCOCC2)ccc1Cl (stereo not given) | n | n | n | n | n | n
O=c1c2cc(N3CCOCC3)ccc2[nH]c(=S)n1Cc1cccc(Cl)c1 | n | n | n | u | n | 20.6µM
CC1CN(C(=O)N2c3ccccc3Sc3ccccc32)CC(C)O1 (stereo not given) | n | n | n | 12µM | n | 12µM
O=C(NC1CCN(CCc2c[nH]c3ccccc23)CC1)c1ccccc1 | n | n | n | u | n | u
CC[C@H](C)C(=O)O[C@H]1CCC=C2C=C[C@H](C)[C@H](CC[C@@H]3C[C@@H](O)CC(=O)O3)[C@H]21 | n | n | n | 14.6µM! | n | u
COc1ccc(-c2cc(C(F)(F)F)n3ncc(-c4ccccc4)c3n2)cc1 | n | n | x | u | x | u
COc1ccc(-c2nc3ccccc3n2Cc2ccccc2)cc1 | u | n | n | 8.2µM | u | 18.4µM
Cc1cccc(NC(=O)CCC(=O)OCC(=O)c2ccc(Oc3ccc([N+](=O)[O-])cc3)cc2)c1 | n | n | n[11.3 µM] | u | n | 20.6µM
COCCNC(=O)c1ccc(-c2nc(CN3CCc4ccccc43)c(C)o2)cc1 | n | n | n | x | n | x
COc1ccc(CN(CCCN2CCOCC2)C(=O)Nc2cccc(Cl)c2)cc1OC | u | n | n | u | n | n
O=C(CSc1nc2ccccc2nc1SCC(=O)N1CCCCC1)N1CCCCC1 | n | n | u | u | u | 16.4µM
CCN1C(=O)c2ccccc2S(=O)c2ccc(C(=O)N3CCN(c4cccc(Cl)c4)CC3)cc21 (stereo not given) | n | n | n | 18µM | n | u
CCOC(OCC)c1cc2ccccc2cn1 | u | n | n | n | n | n
CC(/C=C/c1ccco1)=N/NC(=O)Cc1cccs1 | n | n | n | 4µM | n | 7.1µM
COc1ccc(NC(=O)CS(=O)(=O)Cc2nc(-c3ccc(C)cc3)oc2C)cc1 | n | n | n | n | n | n
O=C(C1CCN(CCCc2ccccc2)CC1)N(CCc1ccccc1)Cc1ccccc1 | u | n | n | 14.6µM | n | u
COc1ccc(C(CNC(=O)c2cc(S(=O)(=O)NCc3ccccc3)ccc2C)N2CCOCC2)cc1 (stereo not given) | n | n | n | n | n | n
Cc1cc(C)n2c(Nc3ccc4c(c3)OCCO4)c(CC(C)C)nc2n1 | x | x | n | 12µM | u | 21µM
CCC1CN(C(=O)N2CCC(C(=O)NCCC3=CCCCC3)CC2)c2ccccc2O1 (stereo not given) | n | n | x | 12µM | x | 16µM
Cc1ccc2nc(-c3ccccn3)[nH]c2c1 | n | n | u | u | n | u
O=C1OC[C@H]2CCCN2C(=O)[C@@H](CC(=O)N(CCO)Cc2ccccc2)C/C=C\C[C@@H]1Cc1ccc(F)cc1 | n | n | u | 18.4µM | n | 7.31µM
C[C@@]12C[C@@]3(O)O[C@@H](O1)[C@]1(COC(=O)c4ccccc4)[C@@H]3C[C@@]12O[C@@H]1O[C@H](CO)[C@@H](O)[C@H](O)[C@@H]1O | x | x | n | x | x | x
CCCCCC(CC(=O)NO)C(=O)NC(C(=O)N1CCCC1CO)C(C)C (stereo not given) | n | n | u | 1.8µM | n | 2.6µM
C/C(=N/NC(=O)OC(C)(C)C)c1ccco1 | n | n | n | n | n | n
COc1ccc(/C=C(/NC(=O)c2ccco2)C(=O)NCCc2ccccc2)cc1 | n | n | n | n | n | n
Cn1nnnc1Sc1ncnc2scc(-c3ccc([N+](=O)[O-])cc3)c12 | 13µM | n | 7.1µM | x | 16µM | x
Cc1cc(NC(=O)CCCSc2nc(-c3ccco3)cc(C(F)(F)F)n2)no1 | n | n | n | n | n | n
COc1ccc(CCNC(=O)c2cnc3sc(N4CCOCC4)nn3c2=O)cc1 | n | n | n | u | n | u
Cc1ccc(-c2cc(C(=O)N3CCN(S(=O)(=O)c4ccc(Br)cc4)CC3)[nH]n2)c(C)c1 | n | n | x | u | x | u
